# Source: PubChem (National Center for Advancing Translational Sciences (NCATS))
# BCR signal inh: qHTS Assay to Find Inhibitors of Chronic Active B-Cell Receptor Signaling | ABC-DLBCL IkBa-CBG/CBR reporter, luminescence ratio, 4 h | Potency, µM (doses to about 46.1 µM), hits mostly inhibitors | hit rate 0.05% among 340,000 | AID 493014, 2011; active = well fitted inhibition curve with a large enough effect in the signal ratio, with a control signal flat, not every such curve was filed as active; inconclusive = small, poorly fitted or top-dose-only effect, or effect the other way, or a change in a side signal; the % refers to the signal ratio
#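 Concentration-response series (up to 46 uM) were applied to TMD8 dual-reporter cells for 4 h at 37C with doxycycline. Green/red ratio, after filter-overlap correction, defined %Activity; red signal alone was normalised to basal cells and zero luminescence.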
# MCF10A rerep: A quantitative high throughput screen for small molecules that induce DNA re-replication in MCF 10a normal breast cells. MCF 10A DNA re-replication, Hoechst nuclear intensity, 48 h. Potency, µM (doses to about 46.1 µM), usual class: activators. hit rate 2.9% among 350,000. AID 624296, 2012; also: nearly all actives have a fitted effect of over 50% in size
# SW480 rereplic: A quantitative high throughput screen for small molecules that induce DNA re-replication in SW480 colon adenocarcinoma cells | SW480 DNA re-replication, Hoechst DNA content imaging, 48 h | Potency, µM (top dose mostly 46.1 µM), usual class: activators | hit rate 1.8% among 340,000 | AID 624297, 2012; also: nearly all actives have a fitted effect of over 55% in size
#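 DNA re-replication was detected as more nuclei of elevated Hoechst intensity after 48 hr exposure to compound (23 nL pinned per well of 250 cells).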
# TDP1 cell noCPT: qHTS for Inhibitors of human tyrosyl-DNA phosphodiesterase 1 (TDP1): qHTS in cells in absence of CPT | DT40 Tdp1-/- hTDP1 cells, no CPT, ATP luminescence, 48 h | Potency, µM (highest dose often 46.2 µM), usual class: inhibitors | hit rate 15% among 420,000; also: nearly all actives have a fitted effect of over 55% in size
#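 Chicken DT40 Tdp1-/- cells complemented with human TDP1, screened without camptothecin (DMSO vehicle only), 400 cells/well. Compounds pin-transferred, cells incubated at 37 °C for at least 48 hr. Growth read as ATP-dependent luminescence (CellTiter-Glo, 30 min at RT).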
# IL1B secr inh: qHTS for Inhibitors of Inflammasome Signaling: IL-1-beta AlphaLISA Primary Screen | AID 743279, 2014 | activity change, % at 57.5 µM | THP-1 LPS/ATP IL-1B secretion, AlphaLISA, 16 h; hits give low values | hit rate 4.7% among 360,000; in the data active = activity change below about -50%; inconclusive = mostly about -30% to -49%
#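 Secreted IL-1B measured by AlphaLISA bead assay after 16 h compound exposure of THP-1 cells; compounds (final up to 57.5 uM) added 1 h before LPS (250 ng/mL) and ATP (1.25 mM) stimulation; lower signal means less secretion.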
# TDP1 cell CPT: qHTS for Inhibitors of human tyrosyl-DNA phosphodiesterase 1 (TDP1): qHTS in cells in presence of CPT; chicken DT40 Tdp1-/-;hTDP1 cells + 20 nM CPT, ATP luminescence, 48 h; Potency, µM (titrated, usually from 46.2 µM), most hits filed as inhibitors; hit rate 12% among 420,000; also: nearly all actives have a fitted effect of over 55% in size
#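 Chicken DT40 Tdp1-/- cells complemented with human TDP1, 400 cells/well, exposed to compounds plus 20 nM camptothecin for at least 48 h at 37 C; viability read as ATP content by CellTiter-Glo luminescence.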
# Numbers stand for hits; – = inactive; ? = inconclusive; · = not tested or not shown; ! = not active in a repeat; [ ] = dose if it differs, or a comment. Shown are actives, neighbours in structure and some others; about 19% of the full set was active somewhere. Unless noted, calls follow the shape of the dose curve; as a rule, active = well fitted curve in the direction sought with a large enough effect; inconclusive = small, poorly fitted or top-dose-only effect, or another doubt; inactive = no such curve, though single readings can be large; an effect the other way counts as inactive or inconclusive.
SMILES,BCR signal inh,MCF10A rerep,SW480 rereplic,TDP1 cell noCPT,IL1B secr inh,TDP1 cell CPT
CCN(CC)CCNC(=O)CCc1c(C)nc2c(c(C)nn2-c2ccc(C)c(C)c2)c1C,?,–,14.6µM,16.4µM,–,?
COc1ccc(CN2CCN(S(=O)(=O)c3ccc(NC(C)=O)cc3)CC2)cc1OC,–,?,–,?,?,?
CC(C)Cn1c(=O)c(C(=O)Nc2ccncc2)c(O)c2ccccc21,·,?,?,4.1µM,–,2.9µM
O=C(Cc1ccc(-n2c(=O)c3ccccc3n(Cc3ccc(F)cc3)c2=O)cc1)NCC1CCCO1 (configuration not stated),8.2µM,–,–,?,–,–
CC(NCCC1(Cc2ccccc2Cl)CCOC(C)(C)C1)c1cccs1 (configuration not stated),?,–,–,21µM,-54,23µM
CC1=C(C(=O)N2CCCCCC2)CC(CC(=O)NC2CCCC2)C(=O)N1Cc1ccccc1 (configuration not stated),·,·,·,–,–,–
CCSc1ccc(-c2cc(NC=O)c3ncc(-c4cccc(C(=O)NCCN(C)C)c4)n3c2)cc1,·,·,·,3.3µM,-108,4.6µM
Cc1ccc(C)c(Cn2nnc3c(=O)[nH]c(C4CCN(S(=O)(=O)c5ccc(S(=O)(=O)N(C)C)cc5)CC4)nc32)c1,?,–,–,?,?,18µM
CCOc1ccc(C(=O)CN2CCN(S(=O)(=O)c3ccc(OC)cc3)CC2)cc1,–,–,–,?,–,18µM
CC1(Cc2ccccc2OC(F)(F)F)C(=O)Nc2cc(-c3ccccc3Cl)ccc21 (configuration not stated),·,·,·,?,–,?
CCc1nc2c(OCCC3CCCCC3)cccn2c1N(C)C(=O)c1ccc(OC)cc1,·,·,·,21µM,-56,?
Cc1cc(OCC(=O)N[C@@H](CSCc2ccccc2)C(=O)O)c2c(C)c(C)c(=O)oc2c1,?,–,–,–,–,–
CC1NC(C(=O)O)Cc2c1[nH]c1ccccc21 (configuration not stated),·,·,·,–,·,–
CCN(CC)CCN1C2=C(C(=O)CC(C)(C)C2)C(c2cccc(F)c2)C2=C1CC(C)(C)CC2=O,–,–,–,?,–,–
OCCNCc1ccc(OCc2ccc(Cl)cc2Cl)cc1,?,?,4.1µM,18µM,-98,18µM
CCOc1ccc(-n2nc(CO)c(C(=O)NCCCc3ccccc3)n2)cc1,·,·,·,23µM,·,15µM
CCCCCOc1ccc(C(=O)Nc2ccc(N3CCOCC3)cc2N2CCOCC2)cc1,–,?,?,–,–,–
COc1cc(C(=O)COC(=O)C2CCN(c3ccc(C(F)(F)F)cn3)CC2)ccc1OC(F)F,?,–,–,–,–,–
CCCCN1C(=O)C(CC(=O)NC2CC2)CC(C(=O)N2CCOCC2)=C1C (configuration not stated),·,·,·,–,–,–
CCOc1ccc(Nc2nc(Nc3ccc(OCC)cc3)nc(N3CCOCC3)n2)cc1,·,·,·,–,·,–
Fc1cccc(Cc2c(-c3cccc(Cl)c3)nc3c4ccccc4ccn23)c1,·,·,·,18.4µM,–,23.1µM
COc1ccc(/C=N/NC(=O)c2cccnc2)c(C(=O)O)c1OC,–,–,–,–,–,–
Cc1ccc(NC(=O)COC(=O)c2nn(C)c(=O)c3ccccc23)cc1F,–,–,?,–,–,–
CCN(CC)CCOc1ccc(Br)cc1,–,–,–,–,–,–
O=[N+]([O-])c1ccc(Sc2cccc3cccnc23)c2cccnc12,–,–,?,26µM,–,18µM
SMILES,BCR signal inh,MCF10A rerep,SW480 rereplic,TDP1 cell noCPT,IL1B secr inh,TDP1 cell CPT
CCCCCc1ccc2cc(C#N)ccc2n1,·,·,·,–,–,–
O=c1c2ccccc2nc(-c2ccco2)n1CCCn1ccnc1,–,–,–,–,–,–
Cc1[nH]n(C(N)=S)c(=O)c1N=Nc1cccc(C(F)(F)F)c1,–,–,–,?,–,?
CC(C)(C)c1ccccc1NC(=O)CSc1nc(-c2cccs2)cc(C(F)(F)F)n1,·,·,·,?,·,21µM
COc1cc(/C=N\NC(=O)CC#N)ccc1OC/C=C/c1ccccc1,–,–,?,?,–,26µM
Brc1ccc(Nc2c3c(nc4nncn24)CCC3)cc1,·,·,·,18µM,·,?
O=C(CN(c1ccccc1)S(=O)(=O)c1ccccc1)NCCSc1ccccn1,–,–,–,–,–,–
Cn1c(=NC(=O)CCl)sc2ccccc21,?,15µM,?,4.1µM,-120,2.6µM
O=C(NC1CC1)c1ccc(Cn2c(SCc3ccccc3F)nc3cccnc32)cc1,·,·,·,12µM,·,21µM
O=[N+]([O-])c1cccc(-c2nc(-c3ccccc3)c(-c3cccs3)[nH]2)c1,–,?,–,?,–,–
COc1ccc(NC(=S)NNC(=O)CNc2ccc(Cl)cc2)cc1,–,–,–,–,–,?
COc1ccc(CCCc2nnc(SCC(=O)N/N=C\c3ccc(O)c(OC)c3)o2)cc1C,?,–,–,?,–,15µM
Cc1c(C(=O)N2CCC(C)(C(=O)NS(=O)(=O)C3CC3)C2)oc2ccccc12 (configuration not stated),·,·,·,–,–,?
Cc1ccc(NC(=O)c2ccc(F)cc2)cc1S(=O)(=O)N1CCCCCC1,?,?,–,–,?,?
CCCCNC(C(=O)Nc1ccc(Cl)c([N+](=O)[O-])c1)c1ccccc1 (configuration not stated),–,?,–,21µM,?,?
Fc1ccc(Cn2nnnc2C(c2cccs2)N2CCN(C3CCCCC3)CC2)cc1 (configuration not stated),–,–,–,16µM,–,15µM
O=C(CCC1CCCN(C(=O)CCCc2ccccc2)C1)N1CCN(c2ccccn2)CC1 (configuration not stated),?,–,–,?,–,21µM
O=C(NCCc1ccccc1)[C@@H]1CC=C[C@@H]2CCN(C3CCCCC3)C(=O)[C@@H]21,·,–,–[9.22 µM],?,–,20µM!
Brc1ccc(-c2nnc3sc(CN4CCc5ccccc5C4)cn23)cc1,·,–,?,–,–,–
O=C(COc1ccc(F)cc1)NCC1(N2CCOCC2)CCCCC1,?,–,–,–,–,?
COc1ccc(C(=O)NNC(=O)c2ccc(C(C)(C)C)cc2)cc1,–,–,–,–,–,–
CCn1c(C(=O)N2CCC(C(=O)N3CCN(c4cc(C)ccc4C)CC3)CC2)cc2sccc21,·,·,·,16µM,·,23µM
CCCCN(CCCC)S(=O)(=O)c1ccc2oc(C(=O)NCc3ccc(C)cc3)c(C)c2c1,–,·,·,13µM,·,8.2µM
CN(C(=O)c1cccc(NC(=O)Cc2ccc(NC(=O)C3CCCN(S(=O)(=O)c4cccc([N+](=O)[O-])c4)C3)cc2)c1)C1CCCCC1 (configuration not stated),·,–,–,?,–,–
